Test [1] can be described thus: E. coli DRC41 culture turbidity changes, primary screen, E. coli filamentation inducer project, strain DRC41, OD650, 48 h (AID 1152).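 Note: E. coli MC1000 strain DRC41 lacking acrAB efflux pump and sulA.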 The settings on record: E. coli DRC41 (acrAB sulA), higher = more signal, called active from +8 up or from −8 down.
A short description of test [2]: small-molecule binders of probe aLefty1, primary screen, biochemical, small-molecule microarray, 635/667 nm fluorescence (AID 1153).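 Note: score merges spot fluorescence with signal-to-noise ratio from the scanned slide images.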 The settings on record: higher = more signal.
A short description of test [3]: PSAC antagonists in infected red cells, primary screen, cell-based, P. falciparum Indochina, OD700, 1 h (AID 1154). The note with it: P. falciparum Indochina infected RBC osmotic lysis, higher = more signal, called active from +8 up or from −8 down.
A short description of test [4]: PSAC antagonists in infected red cells, primary screen, cell-based, P. falciparum Indochina, OD700, 2 h (AID 1155).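 Note: lysis reports solute entry through the parasite surface anion channel PSAC; channel blockers reduce lysis of infected cells.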 The settings on record: P. falciparum Indochina infected erythrocytes, osmotic lysis OD700; higher = more signal, called active from +8 up or from −8 down.
A short description of test [5]: osmotic lysis modulators in infected erythrocytes, primary screen, PSAC antagonist project, cell-based, P. falciparum Indochina, OD700, 3 h (AID 1156). The note with it: higher = more signal, called active from +8 up or from −8 down.
Test [6] is described as follows: PSAC antagonists in infected red cells, primary screen, cell-based, P. falciparum Indochina, OD700, 18 h (AID 1157). The settings on record: P. falciparum Indochina infected erythrocytes, osmotic lysis OD700, 18 h; higher = more signal, called active from +8 up or from −8 down.
The nature of test [7]: modulators of S6 phosphorylation in cells, primary screen, cell-based, A549, cytoblot, luminescence, serum-stimulated (AID 1158).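 Note: serum-stimulated A549 lung adenocarcinoma cells; signal is phosphorylated S6 detected by cytoblot immunostaining with HRP secondary.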 The settings on record: A549 phospho-S6 cytoblot, 5 h, higher = more signal.
Test [8] deals with NADPH oxidase 2 (Homo sapiens) (UniProt P04839). Nature of the test: NOX2-dependent H2O2 signal modulators, primary screen, NOX inhibitor project, cell-based, HEK293-NOX2, PMA-stimulated, Amplex Red fluorescence (AID 1159). Note: test concentration not given here. The note with it: 45 min, higher = more signal, called active from +8 up or from −8 down.
Chain of NADPH oxidase 2 (Homo sapiens) (P04839 whole entry, looked up): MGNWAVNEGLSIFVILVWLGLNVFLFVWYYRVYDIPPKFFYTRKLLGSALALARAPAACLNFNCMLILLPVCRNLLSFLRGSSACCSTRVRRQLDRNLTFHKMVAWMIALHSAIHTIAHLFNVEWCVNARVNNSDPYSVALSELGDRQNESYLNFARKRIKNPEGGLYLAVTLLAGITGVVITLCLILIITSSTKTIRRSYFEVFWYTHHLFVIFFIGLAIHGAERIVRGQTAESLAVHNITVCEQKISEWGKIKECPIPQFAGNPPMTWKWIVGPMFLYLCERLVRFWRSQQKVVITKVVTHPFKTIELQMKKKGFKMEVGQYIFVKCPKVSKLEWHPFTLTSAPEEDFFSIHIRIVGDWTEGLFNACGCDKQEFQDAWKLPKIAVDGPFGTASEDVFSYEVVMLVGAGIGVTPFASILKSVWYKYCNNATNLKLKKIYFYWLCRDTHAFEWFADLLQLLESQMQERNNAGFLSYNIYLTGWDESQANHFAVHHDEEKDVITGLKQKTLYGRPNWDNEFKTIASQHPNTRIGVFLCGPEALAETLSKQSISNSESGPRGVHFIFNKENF
Test [9] has as its target NADPH oxidase 4 (Homo sapiens) (UniProt Q9NPH5). In words: NOX4-dependent H2O2 signal modulators, primary screen, NOX inhibitor project, cell-based, HEK293-NOX4, tetracycline-induced, Amplex Red fluorescence (AID 1160). The settings on record: 45 min, higher = more signal, called active from +8 up or from −8 down.
Test [10] addresses NADPH oxidase 5 (Homo sapiens) (UniProt Q96PH1). Nature of the test: NOX5-dependent H2O2 signal modulators, primary screen, NOX inhibitor project, cell-based, HEK293-NOX5, Amplex Red fluorescence (AID 1161). The settings on record: HEK293-NOX5, ionomycin, 45 min, higher = more signal.

Active and inactive are the calls of the source.

The results in this text go back to PubChem BioAssay.

Chain of NADPH oxidase 4 (Homo sapiens) (Q9NPH5 whole entry, looked up): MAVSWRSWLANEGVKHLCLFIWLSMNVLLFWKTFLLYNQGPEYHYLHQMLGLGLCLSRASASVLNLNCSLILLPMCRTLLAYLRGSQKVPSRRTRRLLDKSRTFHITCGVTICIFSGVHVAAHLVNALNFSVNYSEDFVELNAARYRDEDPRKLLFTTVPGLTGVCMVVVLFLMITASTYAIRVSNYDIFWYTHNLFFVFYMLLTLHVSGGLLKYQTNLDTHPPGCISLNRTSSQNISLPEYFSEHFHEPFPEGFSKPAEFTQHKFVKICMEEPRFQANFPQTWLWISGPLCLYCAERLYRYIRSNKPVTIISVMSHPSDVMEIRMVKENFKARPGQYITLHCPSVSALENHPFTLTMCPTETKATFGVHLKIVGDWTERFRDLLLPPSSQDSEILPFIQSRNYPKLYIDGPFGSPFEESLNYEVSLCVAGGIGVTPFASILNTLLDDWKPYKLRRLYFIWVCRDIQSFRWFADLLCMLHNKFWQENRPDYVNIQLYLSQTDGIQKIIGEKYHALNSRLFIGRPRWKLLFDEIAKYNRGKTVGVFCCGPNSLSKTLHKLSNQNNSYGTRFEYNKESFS
Chain of NADPH oxidase 5 (Homo sapiens) (Q96PH1 whole entry, looked up): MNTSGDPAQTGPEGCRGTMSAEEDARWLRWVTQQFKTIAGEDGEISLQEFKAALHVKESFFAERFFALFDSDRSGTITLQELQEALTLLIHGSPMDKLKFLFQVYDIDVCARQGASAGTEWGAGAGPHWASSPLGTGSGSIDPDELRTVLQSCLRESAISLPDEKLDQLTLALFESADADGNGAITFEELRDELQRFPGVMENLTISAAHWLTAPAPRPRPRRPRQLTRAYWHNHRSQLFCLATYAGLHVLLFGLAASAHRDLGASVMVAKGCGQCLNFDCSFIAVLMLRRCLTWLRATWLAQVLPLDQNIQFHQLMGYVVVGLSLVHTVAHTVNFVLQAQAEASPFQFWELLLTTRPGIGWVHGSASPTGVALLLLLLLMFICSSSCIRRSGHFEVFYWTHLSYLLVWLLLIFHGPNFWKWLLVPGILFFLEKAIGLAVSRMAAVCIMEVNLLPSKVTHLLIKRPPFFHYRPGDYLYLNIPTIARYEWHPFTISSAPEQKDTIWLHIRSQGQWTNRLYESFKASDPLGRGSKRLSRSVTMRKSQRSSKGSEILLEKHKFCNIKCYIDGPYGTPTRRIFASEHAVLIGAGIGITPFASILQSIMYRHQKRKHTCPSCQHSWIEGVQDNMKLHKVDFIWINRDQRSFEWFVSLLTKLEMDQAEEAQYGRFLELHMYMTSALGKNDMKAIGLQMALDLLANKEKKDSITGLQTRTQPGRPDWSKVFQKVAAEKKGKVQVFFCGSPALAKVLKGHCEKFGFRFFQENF

As for `O=C1O[C@@H](c2ccccc2)[C@@H](c2ccccc2)N2[C@@H](c3ccccc3OCCO)[C@]3(C(=O)Nc4ccc(C#CC5=CCCCC5)cc43)[C@@H](C(=O)O)[C@H]12`, the z-score in [1] was 1.72 (inactive); in test [3], -1.69 (inactive); in test [4], -2.47 (inactive); in [5], -13.4 (active); in [6] it was -2.89 (inactive); in test [7], 0.661. For the same compound, the z-score is 2.26 (inactive) in test [8], -2.11 (inactive) in [9] and -2.75 in test [10]. In test [2], this compound showed a composite z-score of 0.19.
Consider `CC(C)N1CC=CC23O[C@@H]4/C=C\CCCOC(=O)C4[C@H]2C(=O)N(CCO)[C@@H]3C1=O` (stereo not given in full), for which the z-score in test [1] was 3.41 (inactive); in test [3] it was 2.92 (inactive); in test [4], 0.236 (inactive); in [5] it was 0.716 (inactive); in test [6] it was -0.806 (inactive); in test [7], 0.54. Besides, the values for the z-score in test [8], in test [9] and in test [10] were 1.23 (inactive), 0.375 (inactive) and 1.84, respectively. For the same compound, in test [2], the composite z-score is -0.0518.
In the case of `C[C@]1(C(=O)NCc2ccccc2)c2ccccc2C(=O)N(Cc2cc(C(F)(F)F)cc(C(F)(F)F)c2)[C@H]1c1ccc(CO)cc1`, the z-score in test [1] is 2.32 (inactive); in [3], 6.25 (inactive); in test [4], 1.11 (inactive); in test [5], 0.709 (inactive); in test [6] it was 0.448 (inactive); in [7] it was 3.92. For the same compound, the z-score in test [8] is -1.35 (inactive); in test [9], -1.03 (inactive); in test [10], -1. Further, the composite z-score in test [2] was found to be 0.364.
Take `O=C(CS)NCCCCCCNC(=O)[C@@H]1C[C@@H]2C(=O)N[C@@H](Cc3ccccc3)C(=O)N2[C@@H]1c1ccc(O)cc1`: the z-score in test [1] is 0.706 (inactive); in test [3], 6.26 (inactive); in test [4] it was 1.52 (inactive); in test [5] it was 4.5 (inactive); in [6], 0.595 (inactive); in [7] it was -0.113. Further, the z-score in test [8] is 1.48 (inactive); in test [9], 0.457 (inactive); in test [10], 0.729. In addition, in [2], the composite z-score came out at 0.0273.
Regarding `CN(C)C(=O)[C@@]1(Cc2ccccc2N=[N+]=[N-])N=C(c2ccc(OCCCO)cc2)O[C@H]1c1ccccc1CN=[N+]=[N-]`, the z-score in [1] was 1.04 (inactive); in [3] it was 17.8 (active); in [4] it was 2.5 (inactive); in test [5] it was 2.73 (inactive); in test [6] it was -0.682 (inactive); in test [7], 1.01. The z-score was -1.52 (inactive) in test [8], 1.06 (inactive) in test [9] and 0.474 in [10]. Further, the composite z-score in test [2] is 0.635.
On to `C=CC(=O)O[C@@H](Cc1ccccc1)[C@H]1C2C=CCCC=C2CN1Cc1cccc(Cl)c1` (stereo not given in full), for which the z-score in [1] was 3.24 (inactive); in test [3], 1.35 (inactive); in test [4], 0.893 (inactive); in [5], 0.781 (inactive); in test [6], 0.182 (inactive); in test [7], 0.711. The z-score in test [8] was -0.192 (inactive); in test [9], 0.758 (inactive); in test [10], 0.467. Also, the composite z-score in test [2] was -0.378.
Regarding `COC(=O)[C@@]1(Cc2ccccc2N=[N+]=[N-])N=C(c2ccc(OCCCO)cc2)O[C@H]1c1ccccc1CN=[N+]=[N-]`, the z-score in test [1] was 0.383 (inactive); in test [3], 22.3 (active); in test [4], 8.71 (active); in test [5], 0.12 (inactive); in [6], 3.46 (inactive); in test [7] it was 0.575. For the same compound, the z-score in test [8] is -1.84 (inactive); in test [9] it was 0.483 (inactive); in [10], -0.961. In addition, the composite z-score in test [2] worked out at 0.191.
Consider `O=C(O)[C@@H]1Cc2c([nH]c3ccccc23)[C@@H](c2ccccc2)N1`, for which the z-score in test [1] is 0.327 (inactive); in [3] it was 0.864 (inactive); in test [4] it was 0.71 (inactive); in [5], 1.46 (inactive); in test [6], 0.152 (inactive); in test [7] it was -0.344. The figures for the z-score in test [8], in [9] and in test [10] were 1.04 (inactive), -0.429 (inactive) and -0.614, respectively. Moreover, in test [2], the composite z-score was -0.202.
In the case of `C=CCC(OC(C)=O)[C@@H]1[C@@H](N(Cc2cccc3ccccc23)C(=O)c2ccc(C)cc2)c2cc(OCCCO)ccc2N1C(=O)c1ccc(-c2ccccc2)cc1` (stereo not given in full), the z-score in [1] was 2.5 (inactive); in [3], 0.441 (inactive); in [4] it was -1.33 (inactive); in [5], -1.24 (inactive); in test [6], -1.5 (inactive); in test [7], 2.07. The z-score in test [8] is -0.0559 (inactive); in test [9], 1.01 (inactive); in [10], 2.96. Also, the composite z-score in test [2] was 0.0384.
Take `O=C(NCC(O)CO)[C@]1(Cc2ccccc2)N=C(c2ccc(OCCCO)cc2)O[C@@H]1c1ccccc1` (stereo not given in full): the z-score in test [1] is 0.738 (inactive); in test [3] it was 25.1 (active); in [4] it was 12 (active); in test [5] it was 0.267 (inactive); in [6], 0.35 (inactive); in [7], 0.807. The z-score in test [8] was 0.489 (inactive); in test [9], 1.68 (inactive); in test [10], 1.7. The compound further gave a composite z-score in test [2] of 1.39.
Regarding `O=C(CS)NCCCCCNC(=O)[C@H]1C[C@H]2C(=O)N[C@@H](Cc3ccccc3)C(=O)N2[C@H]1c1ccc(O)cc1`, the z-score in test [1] was 0.956 (inactive); in test [3], 6.87 (inactive); in [4] it was -0.29 (inactive); in test [5] it was -1.1 (inactive); in test [6] it was -1.95 (inactive); in test [7] it was 0.263. The results for the z-score in [8], in [9] and in test [10] were 0.99 (inactive), -0.205 (inactive) and 0.0913, respectively. The compound also returned a composite z-score in test [2] of 0.0371.
In the case of `CC1CC/C=C\[C@H]2OC34C=CCN(Cn5nnc6ccccc65)C(=O)[C@H]3N(C(C)CO)C(=O)[C@@H]4C2C(=O)O1` (stereo not given in full), the z-score was 0.0838 (inactive) in test [1]; 2.25 (inactive) in test [3]; 0.974 (inactive) in test [4]; 1.03 (inactive) in test [5]; 0.477 (inactive) in [6]; 0.0801 in [7]. In addition, the z-score is 0.963 (inactive) in test [8], 0.173 (inactive) in [9] and 1.79 in test [10]. The same compound registered a composite z-score in test [2] of -0.204.
For the compound `C=CCN1C(=O)[C@@]2(Cc3ccccc3)N=C(c3ccc(OCCCO)cc3)O[C@H]2c2ccccc21`, the z-score in test [1] is 0.0648 (inactive); in test [3], 33.3 (active); in test [4] it was 32 (active); in test [5] it was 2.61 (inactive); in test [6], 9.79 (active); in [7], -0.586. Further, the z-score in test [8] is -1.87 (inactive); in test [9], 0.969 (inactive); in test [10] it was 0.0569. The compound further came in with a composite z-score in test [2] of 0.48.
